This is a sample that favours compounds with a hit; in the whole collection about 4.5% have one here.
DAX1 inh-1: DAX1 (NR0B1) inhibitors on StAR promoter, primary screen, cell-based, luminescence, SF-1 (NR5A1), full-length DAX-1; HEK293T StAR-luciferase reporter, SF-1/DAX-1 repression relief; inhibition, % at 6.8 µM; actives 1.1% (n = 370,000); AID 652010, 2013;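 active = inhibition above the mean over all tested compounds plus 3 SD, cut at about 3.6% in these data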;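 note: 0% = DAX-1 cells with DMSO and 100% = cells lacking DAX-1 with DMSO; higher inhibition means more luminescence from relief of DAX-1 repression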
ssDAF-12 act: S. stercoralis DAF-12 nuclear receptor activators, primary screen, cell-based, luminescence, HEK293, GRIP1 co-expression, lit1-tk-luc; Nuclear hormone receptor DAF-12 (Strongyloides stercoralis); HEK293 ssDAF-12/GRIP1 lit1-tk-luc reporter; % of 3 µM dafachronic acid response; activation, % at 6.8 µM; actives 1% (n = 370,000); AID 652126, 2013;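 active = activation above the mean over all tested compounds plus 3 SD, cut at about 0.9% in these data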;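 note: 0% = DMSO-only wells and 100% = 3 µM delta7-dafachronic acid wells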
DAX1 inh-2: DAX1 (NR0B1) inhibitors, primary screen, cell-based, HEK293, Gal4-DAX1, luciferase luminescence | HEK293 Gal4-DAX1 luciferase reporter | inhibition, % at 6.75 µM | actives 0.99% (n = 340,000);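 active = inhibition above the mean over all tested compounds plus 3 SD, cut at about 4.2% in these data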;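 note: 0% = DAX1-transfected cells with DMSO and 100% = empty-vector control cells with DMSO; inhibition shows as a rise in luminescence from relieved DAX1 repression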
Target sequence (P51843 207-470 limits assumed): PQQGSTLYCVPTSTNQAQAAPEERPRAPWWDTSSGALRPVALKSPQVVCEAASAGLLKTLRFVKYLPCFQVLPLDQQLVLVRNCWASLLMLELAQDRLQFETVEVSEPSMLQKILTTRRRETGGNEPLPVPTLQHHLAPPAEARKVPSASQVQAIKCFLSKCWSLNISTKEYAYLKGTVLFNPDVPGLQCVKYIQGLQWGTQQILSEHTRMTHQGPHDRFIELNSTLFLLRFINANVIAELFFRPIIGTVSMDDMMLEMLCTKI
GAA850 FXN act: FXN promoter activators, primary screen, cell-based, luciferase luminescence, HEK293 lucGAA850. HEK293 lucGAA850 FXN promoter luciferase reporter, 24 h; percent of 10 µM SAHA response. actives 0.56% (n = 360,000). activation, % at 6 µM;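 active = activation above the average of all compounds screened plus 3 SD, cutoff fixed separately per campaign, cut at about 7.5% in these data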;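 note: 0% = DMSO wells and 100% = 10 µM SAHA wells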
hcDAF-12 act: H. contortus DAF-12 nuclear receptor activators, primary screen, cell-based, luminescence, HEK293, lit1-tk-luc reporter. HEK293 hcDAF-12 lit1-tk-luc reporter; 0% DMSO, 100% Δ7-dafachronic acid. activation, % at 6.8 µM. actives 1.4% (n = 370,000). AID 652067, 2013;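 active = activation above the mean of all tested compounds plus 3 SD, cut at about 5.5% in these data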;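 note: 100% = response to 3 µM Δ7-dafachronic acid high control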
hgDAF12 agonist: H. glycines DAF-12 receptor agonists, primary screen, cell-based, luminescence, HEK293, GAL4 fusion, UAS-luciferase | HEK293 GAL4-hgDAF12 UAS-luciferase reporter, agonist luminescence; normalized to butyrate control | activation, % at 6.8 µM | actives 1.8% (n = 370,000);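 active = activation above a cutoff set at the mean of all screened compounds plus 3 SD, cut at about 10% in these data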;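 note: 0% = DMSO wells and 100% = sodium butyrate wells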
* marks the source's active call; other numbers are inactive results; / = not tested or not shown.

SMILES	DAX1 inh-1	ssDAF-12 act	DAX1 inh-2	GAA850 FXN act	hcDAF-12 act	hgDAF12 agonist
C(=C\c1ccccn1)/c1ccncc1	0	-1	3	2	0	2
COc1ccc(/C=C/C(=O)OCC(=O)Nc2ccc3c(c2)OCO3)cc1	1	-1	-1	0	0	2
CCc1cccc(Nc2cc(C)n(-c3cccc(CC)c3)c(=O)c2)c1	1	-1	/	/	-2	4
COc1ccc2c(C(=O)c3ccc(C)cc3)n(CCCC(N)=O)[n+]([O-])c2c1	0	0	-1	0	6.1*	1
CC(=O)c1sc(NC(=O)COc2ccccc2)nc1C	2	0	4.5*	3	2	10
COc1ccc2c(c1)c(=O)oc1cc(OCC(=O)NC3CCCCC3)ccc12	0	0	5.9*	-1	2	0
CCCCCCCCN1C(=O)[C@@H](CC(=O)N2CCCCC2)C[C@@]2(C(=O)OC)C1=C[C@H](COCc1ccccc1)O[C@@H]2C	0	-1	/	/	5.8*	1
O=C(c1ccc(F)cc1)N1CCN2C(=O)c3ccccc3C12c1ccc(Cl)cc1 (stereo unspecified)	0	-1	4.2*	-3	-2	-4
Cc1ccc(N2C(=NC(=O)c3ccccc3)SC3CS(=O)(=O)CC32)cc1 (stereo unspecified)	-2	-1	0	2	0	0
NC(=O)c1ncn([C@@H]2O[C@H](C(=O)N[C@H](Cc3c[nH]c4ccccc34)C(=O)N3CCN(C(=O)N4CCCCC4)CC3)[C@@H](O)[C@H]2O)n1	2	-1	/	/	-1	0
O=C(CSc1nnc(-c2ccncc2)n1-c1ccc(Cl)cc1)c1ccc(Cl)c(Cl)c1	0	-2	/	/	-2	-1
COc1cc2sc(-c3ccc(S(C)(=O)=O)cc3)c(C(=O)NCc3ccc(C)o3)c2cc1OC	0	-1	-2	0	-1	1
CC(CCN1CCC(C(O)(c2ccccc2)c2ccccc2)CC1)Oc1ccc(C#N)cc1F (stereo unspecified)	0	-1	/	/	6.0*	-3
CCOC(=O)[C@]12CCCCC/C=C\1N(CCc1ccc(Cl)cc1)C(=O)[C@H]2CC(=O)NCCC(C)C	-1	-1	/	/	-3	-2
Cc1ccc(OC(=O)c2sc(Cl)nc2C)cc1C	0	-1	4.3*	0	-1	-2
COC(=O)CSc1nc2ccc(C)cc2[nH]1	1	-1	1	-1	2	0
COCCCNC(=S)NNC(=O)c1ccc(C(C)(C)C)cc1	0	-1	2	2	1	2
COc1ccc(-c2nc3ccccc3c(=O)n2Cc2ccccc2)cc1COc1ccc(NC(C)=O)cc1	/	-2	/	/	-5	-8
COc1ccc(OCc2cc(C(=O)N3CCN(CC4CC4)CC3)no2)c(Cl)c1	3.6*	-1	2	2	1	8
O=C(O)c1cccc(-c2noc(-c3cccc(Cl)c3)n2)c1	2	0	-2	1	4	13*
COc1ccc(-c2c(Cc3ccccc3)nc(NC(=O)c3ccccc3)n2Cc2ccccc2)cc1	1	-2	/	/	-2	0
Cc1ccc(NC(=O)N2CCc3ccccc3C2)c(C)c1	3	1	0	1	3	6
COc1ccc(NC(=O)c2onc(C)c2Cl)cc1	2	0.9*	1	5	5	8
